Our source for the potency estimated from few doses values is publication PMC11062922 (Nature Chemical Biology, 2023).

Like-named read-outs stand apart in the source and are kept apart here.

What all share (design): species or system human, MV4-11 + K-562 + COLO205 + SK-N-BE2 + OVCAR-8
One assay concerns CDK7. The following applies: read-out: apparent Kd, n = 1.
The next assay deals with DYRK1A. The following applies: read-out: apparent Kd, compound concentrations: 100 nM and 1000 nM (sheet 'Samples'), n = 1.
A further assay has as its system FER. The following applies: read-out: apparent Kd, n = 1.
In a further assay the test system is FLT3. The following applies: read-out: apparent Kd, n = 1.
A further assay concerns LATS1. The following applies: read-out: apparent Kd, n = 1.
The next assay relates to MARK4. The note with it: read-out: apparent Kd, n = 1.
Another assay concerns MYLK3. The note with it: read-out: apparent Kd, n = 1.
The next assay concerns PLK4. The following applies: read-out: apparent Kd, n = 1.
In the next assay the test system is PRKCD. The following applies: read-out: apparent Kd, n = 1.
The subject of a further assay is PRKCQ. The note with it: read-out: apparent Kd, n = 1.
The subject of another assay is PRKD2. The note with it: read-out: apparent Kd, n = 1.
For a further assay, the system named is PRKD3. The following applies: read-out: apparent Kd, compound concentrations: 100 nM and 1000 nM (sheet 'Samples'), n = 1.
The subject of another assay is PTK2B. The following applies: read-out: apparent Kd, n = 1.
The next assay has as its system PTK2. The note with it: read-out: apparent Kd, n = 1.
In a further assay the test system is RPS6KA6. The note with it: read-out: apparent Kd, n = 1.
For the next assay, the system named is STK10. The following applies: read-out: apparent Kd, n = 1.
Another assay has as its system CDKL5. The note with it: read-out: apparent Kd, n = 1.
For the next assay, the system named is ERCC2. The note with it: read-out: apparent Kd, n = 1.
The next assay has as its system PIP4K2C. The following applies: read-out: apparent Kd; compound concentrations:100 nM and 1000 nM (sheet 'Samples'); n = 1.
The test system of a further assay is PRKAA1. The following applies: read-out: apparent Kd, n = 1.
Where [1] appears, read: compound concentrations:100 nM and 1000 nM (sheet 'Samples').

`Cn1ncc2c(N)ncnc21` [SKF-18267]: the potency estimated from few doses with CDK7 (compound concentrations: 100 nM and 1000 nM (sheet 'Samples'), CATDS: 5.5514862333248096E-3) is 667 nM; in the assay on DYRK1A (CATDS: 3.77369052298554E-3), 1560 nM; in the assay on FER (compound concentrations: 100 nM and 1000 nM (sheet 'Samples'), CATDS: 5.4218087868892397E-3), 697 nM; in the assay on FLT3 (compound concentrations: 100 nM and 1000 nM (sheet 'Samples'), CATDS: 6.0970372773572496E-3), 564 nM; with LATS1 (compound concentrations: 100 nM and 1000 nM (sheet 'Samples'), CATDS: 3.8471015452543802E-3) it was 1480 nM; in the assay on MARK4 (compound concentrations: 100 nM and 1000 nM (sheet 'Samples'), CATDS: 3.8950662850455102E-3), 1430 nM. The potency estimated from few doses with MYLK3 (compound concentrations: 100 nM and 1000 nM (sheet 'Samples'), CATDS: 3.9686163384318402E-3) is 1360 nM; with PLK4 (compound concentrations: 100 nM and 1000 nM (sheet 'Samples'), CATDS: 4.9790098691835901E-3) it was 821 nM; in the assay with PRKCD (compound concentrations: 100 nM and 1000 nM (sheet 'Samples'), CATDS: 3.5352355938645099E-3), 1880 nM; in the assay with PRKCQ (compound concentrations: 100 nM and 1000 nM (sheet 'Samples'), CATDS: 3.4517086035176399E-3) it was 2030 nM; in the assay on PRKD2 (compound concentrations: 100 nM and 1000 nM (sheet 'Samples'), CATDS: 4.0514258518823199E-3), 1290 nM; with PRKD3 (CATDS: 4.0252223893410396E-3) it was 1320 nM. Further, the potency estimated from few doses in the assay with PTK2B (compound concentrations: 100 nM and 1000 nM (sheet 'Samples'), CATDS: 7.2672167282142302E-3) was 423 nM; in the assay with PTK2 (compound concentrations: 100 nM and 1000 nM (sheet 'Samples'), CATDS: 4.9483549300151902E-3), 831 nM; in the assay on RPS6KA6 (compound concentrations: 100 nM and 1000 nM (sheet 'Samples'), CATDS: 7.1387563408407901E-3), 435 nM; with STK10 (compound concentrations: 100 nM and 1000 nM (sheet 'Samples'), CATDS: 3.6177977688347301E-3), 1760 nM.
Regarding `Fc1ccc(-c2c(-c3ccncc3)[nH]c3cccnc23)cc1` [RO1153853-000], the potency estimated from few doses in the assay on PRKD2 (compound concentrations: 100 nM and 1000 nM (sheet 'Samples'), CATDS: 5.7434995830704397E-2) is 1020 nM; in the assay on PRKD3 (CATDS: 5.1990975037574202E-2) it was 1420 nM.
With `O=C1NC(=O)C(N2CCc3ccccc32)=C1c1ccccc1Cl` [SB-373598], the potency estimated from few doses in the assay on CDK7 (setting [1]) is 93.7 nM; with CDKL5 (setting [1]), 1390 nM; in the assay on ERCC2 (setting [1]), 114 nM; in the assay with FER (setting [1]), 183 nM; in the assay on FLT3 (setting [1]), 1500 nM; in the assay with LATS1 (setting [1]), 994 nM. The potency estimated from few doses in the assay on MARK4 (setting [1]) was 884 nM; in the assay on MYLK3 (setting [1]) it was 974 nM; in the assay with PIP4K2C, 1020 nM; in the assay with PLK4 (setting [1]) it was 273 nM; in the assay with PRKAA1 (setting [1]), 273 nM; in the assay on PRKCD (setting [1]), 2190 nM. Besides, the potency estimated from few doses in the assay with PRKCQ (setting [1]) is 1580 nM; with PRKD2 (setting [1]) it was 1920 nM; in the assay on PTK2B (setting [1]), 129 nM; with PTK2 (setting [1]), 173 nM; with RPS6KA6 (setting [1]), 125 nM; in the assay on STK10 (setting [1]), 996 nM.
With `CN(c1ccc(NC(=O)N2CCN(CCCN3CCOCC3)CC2)cc1)c1ccnc(Nc2ccc(CS(C)(=O)=O)cc2)n1.Cl` [GW830899A], the potency estimated from few doses in the assay on CDK7 (compound concentrations: 100 nM and 1000 nM (sheet 'Samples'), CATDS: 3.2126813899460802E-2) is 560 nM; with ERCC2 (compound concentrations: 100 nM and 1000 nM (sheet 'Samples'), CATDS: 3.5571834197337601E-2) it was 471 nM; with FER (compound concentrations: 100 nM and 1000 nM (sheet 'Samples'), CATDS: 2.4500715622852599E-2) it was 940 nM; with FLT3 (compound concentrations: 100 nM and 1000 nM (sheet 'Samples'), CATDS: 9.7213478094733505E-2), 119 nM; in the assay on MARK4 (compound concentrations: 100 nM and 1000 nM (sheet 'Samples'), CATDS: 2.1363637318540001E-2), 1290 nM; in the assay on PRKAA1 (compound concentrations: 100 nM and 1000 nM (sheet 'Samples'), CATDS: 2.4895545924416802E-2), 909 nM. The potency estimated from few doses was 1020 nM in the assay on PRKCQ (compound concentrations: 100 nM and 1000 nM (sheet 'Samples'), CATDS: 2.35958557762035E-2); 643 nM with PTK2 (compound concentrations: 100 nM and 1000 nM (sheet 'Samples'), CATDS: 2.9725199889124199E-2).
On to `CCOC(=O)N1CCC(n2cnc(-c3ccc(F)cc3)c2-c2ccnc(N)n2)CC1` [SB-219952], for which the potency estimated from few doses in the assay on CDK7 (compound concentrations: 100 nM and 1000 nM (sheet 'Samples'), CATDS: 2.08118175664989E-2) was 201 nM; in the assay with CDKL5 (compound concentrations: 100 nM and 1000 nM (sheet 'Samples'), CATDS: 7.5103535509973398E-3), 2170 nM; with DYRK1A (CATDS: 7.51253046880054E-3) it was 2170 nM; in the assay on ERCC2 (compound concentrations: 100 nM and 1000 nM (sheet 'Samples'), CATDS: 2.0109331844810101E-2), 213 nM; with FER (compound concentrations: 100 nM and 1000 nM (sheet 'Samples'), CATDS: 1.3888971219533201E-2), 416 nM; in the assay on FLT3 (compound concentrations: 100 nM and 1000 nM (sheet 'Samples'), CATDS: 8.0965887805869007E-3), 1630 nM. Besides, the potency estimated from few doses in the assay with LATS1 (compound concentrations: 100 nM and 1000 nM (sheet 'Samples'), CATDS: 8.0711896225058692E-3) was 1650 nM; with MYLK3 (compound concentrations: 100 nM and 1000 nM (sheet 'Samples'), CATDS: 7.2973663588222501E-3), 2470 nM; in the assay on PLK4 (compound concentrations: 100 nM and 1000 nM (sheet 'Samples'), CATDS: 1.18225591983295E-2), 582 nM; with PRKAA1 (compound concentrations: 100 nM and 1000 nM (sheet 'Samples'), CATDS: 1.3066263921832201E-2), 471 nM; with PRKCD (compound concentrations: 100 nM and 1000 nM (sheet 'Samples'), CATDS: 8.2492592697018703E-3) it was 1530 nM; in the assay with PRKD2 (compound concentrations: 100 nM and 1000 nM (sheet 'Samples'), CATDS: 9.3127707603308692E-3), 1050 nM. In addition, the potency estimated from few doses in the assay on PRKD3 (CATDS: 8.3087862400952096E-3) is 1490 nM; in the assay on PTK2B (compound concentrations: 100 nM and 1000 nM (sheet 'Samples'), CATDS: 1.55357941259002E-2) it was 336 nM; in the assay on PTK2 (compound concentrations: 100 nM and 1000 nM (sheet 'Samples'), CATDS: 1.3544498558995E-2), 438 nM; in the assay on RPS6KA6 (compound concentrations: 100 nM and 1000 nM (sheet 'Samples'), CATDS: 1.4323736759091399E-2), 392 nM; with STK10 (compound concentrations: 100 nM and 1000 nM (sheet 'Samples'), CATDS: 9.6073353466608804E-3), 964 nM.
